KB-V1 MDR tox = qHTS assay for MDR1-selective chemotherapeutics: Primary screen using the drug-selected MDR subline cells KB-V1; Potency, µM (series often up to 46.1 µM), usual class: cytotoxic; KB-V1 MDR cells viability, CellTiter-Glo, 72 h; actives 3.4% (n = 400,000); further: nearly all actives have a fitted effect of over 60% in size
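Cytotoxicity via CellTiter-Glo luminescence after 72 h compound exposure at 37 degrees C. Cells: drug-selected KB-V1 line, DMEM phenol-red free plus 10% FBS. Compounds tested at multiple concentrations; normalized data fitted to concentration-effect curves.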
MCF10A rereplic = A quantitative high throughput screen for small molecules that induce DNA re-replication in MCF 10a normal breast cells. Potency, µM (top dose mostly 46.1 µM), hits mostly activators. MCF 10A DNA re-replication, Hoechst nuclear intensity, 48 h. AID 624296, 2012. actives 2.9% (n = 350,000); further: nearly all actives have a fitted effect of over 50% in size
KB-3-1 cytotox = qHTS assay for MDR1-selective chemotherapeutics: Primary screen using the parental adenocarcinoma cell KB-3-1 | KB-3-1 viability, CellTiter-Glo ATP luminescence, 72 h | Potency, µM (titrated, usually from 46.1 µM), usual class: cytotoxic | actives 1.4% (n = 400,000) | AID 1347075, 2019; further: nearly all actives have a fitted effect of over 60% in size
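Cells are dispensed, compounds pinned in, plates held at 37 °C for 72 h, then CellTiter-Glo is added and luminescence read after 10 minutes. Cell line: parental KB-3-1 in phenol-red-free DMEM, 10% FBS.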
PINK1 modulator = A Quantitative High throughput Screen to Identify Chemical Modulators of PINK1 Expression | PINK1 immunofluorescence, high-content cytometry, 24 h | Potency, µM (highest dose often 76.6 µM), usual class: activators | actives 0.2% (n = 410,000) | AID 624263, 2012; active means well fitted activation curve with a large enough effect; inconclusive means small, poorly fitted or top-dose-only effect; cell line not stated here; further: nearly all actives have a fitted effect of over 65% in size
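Cells are seeded, rested 12 hours, then given compound at five concentrations or DMSO for 24 hours. After fixation, blocking and antibody staining, PINK1 amount and mitochondrial localization are scored; CCCP serves as control.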
SW480 rerep = A quantitative high throughput screen for small molecules that induce DNA re-replication in SW480 colon adenocarcinoma cells. SW480 DNA re-replication, Hoechst DNA content imaging, 48 h. AID 624297, 2012. actives 1.8% (n = 340,000). Potency, µM (titrated, usually from 46.1 µM), actives largely listed as activators; further: nearly all actives have a fitted effect of over 55% in size
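SW480 cells exposed to compounds for 48 hr at 37 C, 5% CO2, then Hoechst-stained 40 min. Nuclear DNA content imaged by fluorescence scanning (405 nm excitation, 500-530 nm emission); re-replication scored as increased high-intensity nuclei.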
Hits are given with their value; . = inactive; ? = inconclusive; / = no result shown; [ ] = another dose, or the depositor's remark. An excerpt weighted towards active compounds, which were near 6.7% of everything screened. Unless noted, the call rests on the fitted dose curve; in most records, active means well fitted curve in the direction sought with a large enough effect; inconclusive means small, poorly fitted or top-dose-only effect, or another doubt; inactive means no such curve, though single readings can be large; an effect the other way counts as inactive or inconclusive.

SMILES | KB-V1 MDR tox | MCF10A rereplic | KB-3-1 cytotox | PINK1 modulator | SW480 rerep
CS(=O)(=O)N1CCC[C@@]2(CCN(C(c3ccccc3)c3ccccc3)C2)C1 | / | / | / | . | /
COc1cc(/C=C2\SC(=Nc3ccc(O)cc3)NC2=O)cc(OC)c1OC | . | ? | 4.61µM | . | 3.26µM
Oc1c(C(c2ccccn2)N2CCC(Cc3ccccc3)CC2)cc(Cl)c2cccnc12 (centres undefined) | 2.59µM | 15.8µM | ? | . | ?
O=C(CSc1nc2ccccc2[nH]1)N1CCOCC1 | ? | / | . | / | /
Cc1nn(-c2ccccc2)nc1CNC(=O)CC(C)(C)C | . | . | . | . | .
CC(C)CNC(=S)NNC(=O)c1csc2c1CCC(C)C2 (centres undefined) | 7.3µM | . | . | . | .
COc1ccc(/C(C)=N/OCC(=O)Nc2nc3ccccc3s2)cc1OC | 15µM | ? | ? | . | .
O=c1c2ccccc2nnn1CSc1nnc(COc2ccc(Cl)cc2)n1Cc1ccco1 | ? | . | ? | . | .
COc1ccccc1C(=O)NCCC(=O)N1CCN(S(=O)(=O)c2ccc(Cl)cc2)CC1 | . | . | . | . | .
O=C(CC1C[C@H](C(=O)N2CCCCC2)[C@@]2(CCc3ccccc3)c3[nH]c4ccccc4c3CCN2C1=O)NCCc1ccccn1 (some centres undefined) | 11.6µM | . | ? | . | .[9.22 µM]
COc1ccc(Cl)cc1NC(=O)CN1c2ccccc2CC1C (centres undefined) | 15µM | . | ? | . | .
COc1cc(Cl)c(CC(=O)c2c[nH]c3ccccc23)cc1OC | ? | . | 13µM | . | .
CCCCn1nc(C(=O)Nc2ccccc2N2CCCC2)c2ccccc2c1=O | 3.66µM | ? | . | . | .
CC1CCN(C(=S)Nc2ccc3nc4n(c(=O)c3c2)CCCCC4)CC1 | 6.51µM | ? | . | . | .
CCCOc1ccc(-c2c(C(=O)N/N=C(\C)c3ccncc3)nnn2-c2nonc2N)cc1 | . | . | . | . | .
COc1ccc(NC(=O)Cc2ccc(-c3ccccc3)cc2)cn1 | 13µM | ? | ? | . | ?
COc1cccc(Cn2c(CNS(=O)(=O)c3ccc4c(c3)CCCC4)nc3cccnc32)c1 | / | / | / | . | /
O=C(c1ccc(Br)cc1)N1CCC2(CC1)NCCc1[nH]cnc12 | ? | . | . | . | .
COC(=O)C(NC(=O)C(CC(C)C)NC(=O)C1CCC(C)CC1)C(C)C (centres undefined) | ? | . | . | . | .
CCn1cc(C(=O)OCC(=O)Nc2cccc(S(=O)(=O)N3CCOCC3)c2)c(=O)c2ccc(C)nc21 | 8.2µM | . | . | . | .
CCCCCn1cnnc1SCC(=O)c1c(N)n(C2CC2)c(=O)[nH]c1=O | . | . | . | . | .
CC1CCc2c(sc(NC(=O)CSc3ncn[nH]3)c2C#N)C1 (centres undefined) | . | 18.4µM | ? | . | .
COc1ccc(CCNC(=O)CSc2nnc(-c3ccccc3)o2)cc1OC | 21µM | . | . | . | .
Cn1c(=O)cc(SCC(=O)Nc2ccc3c(c2)OCO3)c2ccccc21 | ? | . | . | . | .
O=C(CSc1nnc(Cn2nnc(-c3ccccc3)n2)n1-c1ccccc1)Nc1ccccc1 | 14.6µM | . | . | . | .
SMILES | KB-V1 MDR tox | MCF10A rereplic | KB-3-1 cytotox | PINK1 modulator | SW480 rerep
COC(=O)c1cc(OC)c(OC)cc1NC(=O)C(C)Sc1ccc(C)cc1 (centres undefined) | ? | 3.66µM | . | . | .
CCc1ccc(NC(=O)C(C)Sc2ccc(S(=O)(=O)N3CCN(C)CC3)cn2)cc1 (centres undefined) | . | . | . | . | .
CC(C)c1cc(C(C)C)c(S(=O)(=O)NNC(=O)c2ccncc2)c(C(C)C)c1 | 14.6µM | . | . | . | .
Cc1nc2ccc(C(=O)N/N=C/c3cc([N+](=O)[O-])ccc3O)cc2[nH]1 | . | . | . | . | .
COc1ccc(F)cc1-c1cc(NC=O)c2ncc(-c3cc(OC)c(OC)c(OC)c3)n2c1 | 6.51µM | / | ? | . | /
O=C(Nc1ccccc1[N+](=O)[O-])C1COc2ccccc2O1 (centres undefined) | . | . | . | . | .
Cc1ncc2c(c1CNC(=O)/C=C/c1cccs1)CCN(C(=O)c1ccc3c(c1)OCCO3)C2 | / | / | / | . | /
CCc1ccc(C2CC3C(CN2S(=O)(=O)c2ccc(C)cc2)C(=O)CC(c2ccc(CC)cc2)N3S(=O)(=O)c2ccc(C)cc2)cc1 (centres undefined) | . | / | ? | / | /
COc1ccc2[nH]cc(CCNC(=O)COc3ccc4ccc(=O)oc4c3)c2c1 | . | . | . | . | .
O=[N+]([O-])c1ccccc1/C=N/N1CCN(c2ccccn2)CC1 | 15µM | . | . | . | .
CC(NC(=O)CCSCCC(=O)NC(C)c1ccccc1)c1ccccc1 (centres undefined) | 16µM | . | . | . | .
N#Cc1ccc(-c2ccccc2)nc1SCC(=O)c1cc2ccccc2oc1=O | . | 5µM | . | . | ?
COc1ccc2cc(CN(CC3CCCO3)S(=O)(=O)c3ccccc3)c(=O)[nH]c2c1 (centres undefined) | 20.6µM | . | . | / | .
CCCc1cc2c(cc1N(C)S(=O)(=O)c1ccccc1)OCO2 | . | . | . | . | .
CCCCCn1cnc2c(sc3nc4c(cc32)CSC(C)(C)C4)c1=O | 15µM | . | . | . | .
COc1ccccc1CN(Cc1c(Cl)cccc1Cl)S(=O)(=O)c1ccc(Br)cc1 | / | / | / | . | /
Cc1ccc(-c2nc(Nc3cccc(C)c3)sc2CC(=O)O)cc1 | . | 20.6µM | . | . | ?
O=C(c1ccccc1)c1ccc(NCCCn2ccnc2)c([N+](=O)[O-])c1 | 5.2µM | . | ? | . | .
COc1cccc(O)c1CN1CCC(C(=O)Nc2ccc(-c3cccc(C)c3)cc2)CC1 | ? | ? | 18.4µM | . | ?
CCOc1ccc(C(=O)C(CCC(CN(C)C)C(=O)c2ccc(OCC)cc2)CN(C)C)cc1 (centres undefined) | . | ? | ? | . | 3.66µM
Cc1ccc(C)c(Cn2nnc(C(=O)NCc3ccc(Cl)cc3Cl)c2N)c1 | . | / | . | . | /
O=C(CSc1ncc2c(n1)-c1cc(Cl)ccc1N(Cc1ccccc1)S2(=O)=O)NCc1ccccc1 | . | / | . | . | /
CCOc1ccc(OCCNC(=O)c2oc3ccccc3c2COC)cc1 | 21µM | ? | . | . | .
CC(=O)Oc1ccc(-c2csc(Nc3ccc(S(N)(=O)=O)cc3)n2)cc1 | . | . | . | . | .[1.84 µM]
O=C1c2cccnc2-c2ncccc21 | . | . | . | . | .
Cc1cccc(NC(=S)N/N=C/c2c[nH]c3ccccc23)c1 | ? | 1.8µM | 12µM | . | 12µM
O=C(Nc1ccccc1C(=O)Nc1ccccn1)c1cccc([N+](=O)[O-])c1 | . | 3.66µM | . | . | .
CC1CCc2c(C(=O)NCCN3CCOCC3)csc2C1 (centres undefined) | . | . | . | . | .
CN(Cc1ccccc1)C(=O)CC(c1ccccc1)c1cc(Cl)ccc1O (centres undefined) | 13µM | ? | ? | . | ?
